Most compounds without a hit are left out; they make up all but 11% or so of the library.
FLuc inh = Photinus pyralis luciferase inhibition; purified P. pyralis luciferase, luminescence, biochemical; Potency, µM (series often up to 115 µM), most hits filed as inhibitors; 76,000 tested, 2.5% active; P08659; note: nearly all actives have a fitted effect of over 65% in size
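Cell-free enzyme assay, 10nM P. pyralis luciferase, luciferin and ATP each at 10uM. Inhibition profiled over a 6-point titration, read as luminescence.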
HEK293 tox = HEK 293 cell cytotoxicity; 94,000 tested, 6.6% active; AID 1345083; HEK 293 viability, ATP luminescence (CellTiter-Glo), 48-72 h; Potency, µM (highest dose often 115 µM), actives largely listed as inhibitors; note: nearly all actives have a fitted effect of over 60% in size
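ATP-coupled CellTiter-Glo luminescence served as viability read-out, recorded 10 min after reagent addition at room temperature. HEK 293 cells, 250 cells/well, had been incubated with pintool-transferred compound for 48 or 72 hr at 37 degree Celsius.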
NPR1 antag = antagonists of human natriuretic peptide receptor Npr1; P16066; HEK293 hNpr1 GloSensor cGMP, ANP-stimulated luminescence; Potency, µM (titrated, usually from 46.3 µM), hits mostly inhibitors; 76,000 tested, 1.6% active; calls by dose curve; note: nearly all actives have a fitted effect of over 60% in size
Target sequence (P16066 whole entry, looked up): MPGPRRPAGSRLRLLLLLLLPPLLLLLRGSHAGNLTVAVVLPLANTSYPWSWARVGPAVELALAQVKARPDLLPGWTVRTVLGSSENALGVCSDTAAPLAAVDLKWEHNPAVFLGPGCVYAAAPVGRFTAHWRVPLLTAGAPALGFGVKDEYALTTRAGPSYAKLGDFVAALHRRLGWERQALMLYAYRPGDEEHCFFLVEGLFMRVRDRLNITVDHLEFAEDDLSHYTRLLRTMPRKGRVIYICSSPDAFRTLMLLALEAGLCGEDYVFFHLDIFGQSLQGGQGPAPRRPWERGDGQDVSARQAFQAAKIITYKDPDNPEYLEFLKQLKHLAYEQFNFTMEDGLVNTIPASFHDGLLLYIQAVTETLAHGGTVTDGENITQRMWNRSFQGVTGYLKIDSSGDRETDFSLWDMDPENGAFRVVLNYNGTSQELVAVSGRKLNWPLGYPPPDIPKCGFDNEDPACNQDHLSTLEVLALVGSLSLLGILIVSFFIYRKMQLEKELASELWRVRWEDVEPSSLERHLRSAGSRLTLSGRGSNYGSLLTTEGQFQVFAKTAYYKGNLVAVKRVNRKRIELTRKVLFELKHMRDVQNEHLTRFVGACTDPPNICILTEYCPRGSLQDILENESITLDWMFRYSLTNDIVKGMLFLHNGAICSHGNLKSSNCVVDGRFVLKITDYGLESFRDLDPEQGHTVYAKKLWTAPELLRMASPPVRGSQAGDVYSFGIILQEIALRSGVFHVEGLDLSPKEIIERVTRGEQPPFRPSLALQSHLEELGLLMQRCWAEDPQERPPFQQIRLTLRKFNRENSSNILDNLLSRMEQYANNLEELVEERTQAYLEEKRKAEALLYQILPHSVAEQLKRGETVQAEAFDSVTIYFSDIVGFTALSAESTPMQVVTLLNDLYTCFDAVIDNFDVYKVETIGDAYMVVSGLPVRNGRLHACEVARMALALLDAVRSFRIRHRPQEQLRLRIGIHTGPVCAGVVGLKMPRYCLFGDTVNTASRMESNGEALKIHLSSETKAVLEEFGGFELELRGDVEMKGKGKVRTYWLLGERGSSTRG
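Compound pre-incubated 30 min at room temperature on GloSensor-loaded HEK293 cells stably carrying hNpr1 and the pGS-40F cGMP biosensor. Stimulation uses hNppA at 0.1 nM final; luminescence is taken at baseline and 20 min post-agonist.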
3T3 cytotox = NIH 3T3 cell cytotoxicity | NIH 3T3 viability, CellTiter-Glo ATP luminescence, 48-72 h | Potency, µM (doses to about 96.7 µM), most hits filed as inhibitors | 94,000 tested, 4.3% active; note: nearly all actives have a fitted effect of over 55% in size
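Luminescent ATP readout (CellTiter-Glo, 10 min RT) after 48 or 72 hr compound exposure of NIH 3T3 cells seeded at 400 cells/well in 1536-well format; quantitative HTS.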
Npr1 antag conf = hNpr1 antagonism, confirmation assay; shares compounds with NPR1 antag; 1,400 tested, 76% active; Potency, µM (series often up to 57.6 µM), usual class: inhibitors; HEK293 hNpr1 cGMP GloSensor luminescence, ANP-stimulated; calls by dose curve; note: nearly all actives have a fitted effect of over 70% in size
NPR2 antag = selectivity test of Npr1 antagonists against human Npr2; shares compounds with NPR1 antag; HEK293 hNpr2 GloSensor cGMP luminescence, CNP-stimulated; Potency, µM (doses to about 57.6 µM), hits mostly inhibitors; 1,400 tested, 67% active; AID 1347046; calls by dose curve; note: nearly all actives have a fitted effect of over 70% in size
FLuc counter = counter-screen for Npr1 antagonists: firefly luciferase inhibitors | shares compounds with NPR1 antag | purified FLuc enzyme, luminescence, Km substrate | Potency, µM (series often up to 57.6 µM), most hits filed as inhibitors | 1,400 tested, 0.7% active
GloSensor cGMP = reduces cGMP signal in GloSensor control cells | shares compounds with NPR1 antag | AID 1347051 | Potency, µM (doses to about 57.6 µM), usual class: inhibitors | HEK293 GloSensor cGMP, SNP-stimulated, luminescence | 1,400 tested, 69% active; calls by dose curve; note: nearly all actives have a fitted effect of over 70% in size
A number is an active result; i = inactive; ? = inconclusive; nt = no result shown. Unless noted, calls come from the whole dose curve; as a rule, active = well fitted curve in the direction sought with a large enough effect; inconclusive = small, poorly fitted or top-dose-only effect, or another doubt; inactive = no such curve, though single readings can be large; an effect the other way counts as inactive or inconclusive.

SMILES	FLuc inh	HEK293 tox	NPR1 antag	3T3 cytotox	Npr1 antag conf	NPR2 antag	FLuc counter	GloSensor cGMP
Cc1ccccc1N1Cc2c(NCCc3ccc(Cl)cc3)ncnc2N(C)CC1=O	i	?	i	?	nt	nt	nt	nt
O=C(c1ccccc1Cl)N1CCN(c2cc(-c3ccc(Cl)cc3)[nH]n2)CC1	i	?	7.94µM	?	13.7µM	13.7µM	i	10.9µM
COc1ccc(-c2ccc3c(c2)C(=O)N2CC[C@H](NC(=O)CCC(=O)O)[C@H]2C(=O)N3)cc1	?	i	i	i	nt	nt	nt	nt
O=C(NCC1CC1)[C@@H]1OCCN(C2CC2)[C@H]1c1ccccc1	nt	i	nt	i	nt	nt	nt	nt
COCCOCC(=O)N1CC[C@H]2C(=O)NCCCCCCN(Cc3ccncc3)[C@@H]2C1	i	i	i	i	nt	nt	nt	nt
COc1ccc(S(=O)(=O)N2CCC3(CC2)CC(CC(=O)N2CCCC2)CCO3)cc1 (centres undefined)	i	?	i	?	nt	nt	nt	nt
CC(C)N1CCN(C(=O)c2cc3n(n2)CC(c2ccc(Br)cc2)OC3)CC1 (centres undefined)	i	?	?	?	?	?	i	?
COCCNc1ncc(-c2cccc(C(C)=O)c2)c2c1OCC2	?	?	i	?	nt	nt	nt	nt
CC(C)c1ccc(CN2CCc3ncc(C(=O)NCc4ccccc4)n3CC2)cc1	i	28µM	28µM	?	25µM	31µM	i	22µM
CN(C)c1ccc(-c2cc(-c3ccc(=O)[nH]c3)c3cncn3c2)cc1	?	i	i	?	nt	nt	nt	nt
O=C(c1cccc2[nH]ccc12)N1CCCN(c2cc(-c3ccc(Cl)cc3)[nH]n2)CC1	i	?	10µM	?	15.3µM	19.3µM	?	13.7µM
O=C(NCc1ccccc1Cl)c1cc2n(n1)CC(c1ccc(Cl)cc1)OC2 (centres undefined)	i	?	?	?	?	?	i	?
C#CCNC(=O)C1CN(c2ccc(F)cc2)C(=O)N1 (centres undefined)	i	?	i	?	nt	nt	nt	nt
O=C(Nc1ccc(F)cc1)N1Cc2[nH]cnc2C[C@H]1c1nc(-c2ccc(F)cc2)no1	?	?	i	?	nt	nt	nt	nt
Fc1ccc2c(c1)nc1n2[C@@H](CNCc2cnc3ccccc3c2)COC1	i	?	35µM	i	40µM	?	i	40µM
COc1cc(Cl)ccc1C(=O)N1CCN(C(=O)c2nnn3c2COC(c2ccccc2)C3)CC1 (centres undefined)	i	?	?	?	22µM	?	i	31µM
Cc1nc(CN(C)C(=O)c2cc(Cn3c(C)nc4ccccc43)on2)cs1	i	?	10µM	?	19µM	17µM	i	14µM
CN(C)c1ccc(CN2CCn3c(nnc3-c3ccccc3)C2)cc1	nt	i	nt	i	nt	nt	nt	nt
O=C(c1cocn1)N1CCNc2cnc(Nc3cccc(C(F)(F)F)c3)nc2C1	i	70.8µM	31.6µM	?	35.3µM	35.3µM	i	31.4µM
Oc1cccc(-c2cc(C[C@@H]3CC[C@H](O)[C@@H](CNC4CCC4)O3)no2)c1	i	i	?	i	?	i	i	i
O=C(NC1CCN(Cc2ccccc2)CC1)c1cc2n(n1)CC(c1ccc(Cl)cc1)OC2 (centres undefined)	i	?	10µM	?	19µM	17µM	i	12µM
O[C@H]1CC[C@@H](Cc2cc(-c3ccc(F)cc3)on2)O[C@@H]1CNC1CCCCC1	i	?	?	40µM	?	?	i	i
CCN(CC)C(=O)c1cc2c(s1)CCC(C(=O)Nc1ccc(OC)c(F)c1)C2 (centres undefined)	i	?	13µM	?	24µM	22µM	i	24µM

Screening data: PubChem, National Center for Advancing Translational Sciences (NCATS)
